Source: PubChem BioAssay AID1981 (Southern Research Specialized Biocontainment Screening …, 2009)
In all, about 2,200 compounds went through this assay and about 480 (22%) were called active. No rule for the calls is given here. A selection follows. Entries with a potency or affinity are not part of this list.

test: S. Typhimurium GFP fluorescence dose response in modified counterscreen for PhoP regulon inhibitor project (AID 1981); conditions: 4 h; series mostly up to 150 µM; inhibition: at the top concentration;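 also: 0% = induced DMSO wells and 100% = uninduced wells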

SMILES	inhibition
COc1cccc(/C=N/n2c(C)nc3ccccc32)c1OC	-10.1% (inactive)
CCCn1c(N)nc2ccccc21	14% (inactive)
COc1ccc2c(c1)nc(N)n2Cc1ccccc1	5.95% (inactive)
CCCCn1c(N)nc2ccccc21	13.4% (inactive)
CSc1nc2ccccc2n1Cc1cccc(F)c1	-9.11% (inactive)
CCOc1cc(S(=O)(=O)N2CCN(CC)CC2)ccc1Cl	-9.5% (inactive)
CC(C)Cn1cnc2sc3c(c2c1=N)CCCC3	-13% (inactive)
CCn1c(C)cc(=S)c2ccccc21	-32% (inactive)
CC(C)(C)C1CCC2(CC1)Nc1cccc3cccc(c13)N2	36.6% (inactive)
Cc1ccc(C(=O)CSc2ncnc3sc4c(c23)CCCC4)cc1	-11.5% (inactive)
c1ccc(Cn2nnc3c(NCc4ccc5c(c4)OCO5)nc(C4CC4)nc32)cc1	-2.72% (inactive)
CCC(CC)C(=O)N1c2ccc(F)cc2CCC1C (configuration not stated)	0.41% (inactive)
Cc1nc(N2CCN(Cc3ccccc3)CC2)nc2c1C(=O)CC(C)C2 (configuration not stated)	5.44% (inactive)
Cc1cc(/C=N/NC(N)=S)c(C)n1-c1ccc(Cl)c(Cl)c1	-26.8% (inactive)
Cn1cccc1CC(=O)N/N=C/C(Cl)=C/c1ccccc1	15.1% (inactive)
c1ccc2c(c1)Sc1ccccc1N2CC1CN2CCC1CC2 (configuration not stated)	18.1% (inactive)
CSc1ccc2c(c1)C(N1CCN(C)CC1)Cc1ccccc1S2 (configuration not stated)	20.5% (inactive)
O=C(CSc1nc2ccccc2o1)Nc1ccc(N2CCOCC2)cc1	-19.7% (inactive)
O=C1CC(c2ccccc2)n2nc(NC(=O)c3ccccc3)nc2N1 (configuration not stated)	-4.4% (inactive)
CCN(c1ccc(OCC(=O)OCC(=O)Nc2ccc(F)c(F)c2F)cc1)S(=O)(=O)c1ccccc1	11.7% (inactive)
O=C(Cc1n[nH]c(=O)c2ccccc12)OCC(=O)c1ccc2c(c1)OCCO2	6.84% (inactive)
CC1CCN(C(c2cc3cc4c(cc3[nH]c2=O)OCO4)c2nnnn2CC2CCCO2)CC1 (configuration not stated)	-12.8% (inactive)
COc1ccc(N(CC(=O)Nc2ccccc2SC)S(C)(=O)=O)cc1OC	-0.04% (inactive)
Nc1cc(N)nc(SCc2cc(=O)oc3cc4c(cc23)CCC4)n1	0.78% (inactive)

SMILES	inhibition
Nc1nnc(Sc2ccc(Cl)cc2[N+](=O)[O-])s1	0.13% (inactive)
CCN(CC)S(=O)(=O)c1ccc2[nH]cc(C(=O)NCCc3ccccc3)c(=O)c2c1	3.6% (inactive)
O=C(CSc1nccc(=O)[nH]1)N1c2ccccc2CCc2ccccc21	-5.17% (inactive)
O=C(CSc1nc(Nc2ccccc2)nc(N2CCOCC2)n1)Nc1ccc([N+](=O)[O-])cc1	2.48% (inactive)
Cc1cc(=O)oc(C)c1C(=O)NCc1cccnc1	2.68% (inactive)
COc1ccc(Cl)cc1Nc1nc(-c2sc(NC(=O)c3ccco3)nc2C)cs1	17.1% (inactive)
O=C(NNc1nc(-c2ccccc2)cs1)c1ccco1	-17.3% (inactive)
Cc1cc(C)cc(OC(=O)CS(=O)c2ccc(C(F)(F)F)cc2[N+](=O)[O-])c1 (configuration not stated)	-13.2% (inactive)
c1ccc2c(c1)[nH]c1c(N3CCCC3)ncnc12	17.7% (inactive)
O=C(CCCNS(=O)(=O)c1ccccc1)NCc1ccco1	-7.4% (inactive)
O=Cc1cccn1Cc1ccccc1[N+](=O)[O-]	1.61% (inactive)
CCN1CCN(c2oc(COc3ccc(Cl)cc3)nc2C#N)CC1	-4.31% (inactive)
CCOC(=O)c1cnc2ccc(OCC)cc2c1N1CCN(c2ccccc2)CC1	-3.31% (inactive)
COc1ccc2cc(C#N)c(NC(C)C)nc2c1	-0.85% (inactive)
COc1cc(C2NC(=O)NC(c3ccccc3)=C2C(C)=O)ccc1OCC(=O)O (configuration not stated)	-5.88% (inactive)
CC1CCCC(C)N1/N=C/c1c[nH]c2ccc(Br)cc12 (configuration not stated)	11% (inactive)
COc1cccc(N=Cc2c[nH][nH]c2=O)c1	-0.27% (inactive)
O=C(OCc1ccccc1)Oc1cncc(C(=O)O)c1	11.2% (inactive)
COC(=O)c1ccc(C(=O)OC)c(NC(=O)COc2ccccc2OC)c1	-0.88% (inactive)
CC(=O)Nc1nc2nc(-c3ccccc3)cc(-c3ccccc3)n2n1	-10.5% (inactive)
CCOC(=O)C(/C=C(\C#N)C(=O)OCC)=C(/N)N1CCN(c2c(C)cccc2C)CC1	-22.8% (inactive)
O=C(CCN1CCc2ccccc2C(c2ccccc2)C1)c1ccc2c(c1)OCCO2 (configuration not stated)	30.5% (inactive)
CCCC(=O)c1c[nH]c(C(=O)NCCCN2CCOCC2)c1	-18.2% (inactive)
O=C(c1ccc(CSc2nc3ccncc3[nH]2)cc1)N1CCN(c2cccc(Cl)c2)CC1	-35.5% (inactive)

SMILES	inhibition
O=S(=O)(c1ccc(F)c2ccccc12)N1CCCCC1	-5.03% (inactive)
COc1ccc(-c2[nH]ncc2/C=C(\C#N)C(=O)NC2CC2)cc1	-18.2% (inactive)
COC(=O)C1=C(C)N(C)C(=O)/C1=C\c1ccco1	-11.7% (inactive)
COC(=O)c1ccc(NC(=S)NCCc2cccc(C)c2)cc1	-3.52% (inactive)
COc1ccc(S(=O)(=O)n2nc(OC(=O)c3ccccc3Br)cc2N)cc1	3.07% (inactive)
CN(C(=O)C1CCOC1)c1nnc(-c2ccccn2)s1 (configuration not stated)	-18.9% (inactive)
O=C1NC(c2ccc3c(c2)OCO3)Oc2ccccc21 (configuration not stated)	-11.6% (inactive)
CCn1nnc(-c2ccccc2NS(=O)(=O)c2ccc(S(=O)(=O)N3CCCCCC3)cc2)n1	-13.5% (inactive)
CC(C)CCNC(=S)Nc1ccc([N+](=O)[O-])cc1	17.3% (inactive)
Cc1cc(C(=O)N/N=C/c2ccc[nH]2)no1	-6.52% (inactive)
O=C(NC1CCN(C(=O)N2c3ccccc3Sc3ccccc32)CC1)c1ccco1	-18.3% (inactive)
Cc1cc(CNC(=O)Nc2ccc3c(c2)OCO3)nn1C	-1.45% (inactive)
O=C(COc1ccc2ccccc2c1)N1CCN(CC2CC3C=CC2C3)CC1 (configuration not stated)	-22.7% (inactive)
COCC(=O)N(Cc1ccco1)c1nnc(C2CCOC2)s1 (configuration not stated)	-13.3% (inactive)
CCCc1nn(C)c2c1C(c1cccnc1)C(C#N)=C(N)O2 (configuration not stated)	10.6% (inactive)
CCOC(=O)C1(S(=O)(=O)c2ccccc2)CCN(Cc2ccc(Cl)cc2)CC1	6.33% (inactive)
O=C(CN1C(=O)c2ccccc2C1=O)N1CCN(c2ccccn2)CC1	-16.9% (inactive)
Cc1ccc(/C=C/c2nnc(-c3ccc(C)cc3)o2)cc1	-10.9% (inactive)
COc1ccc2ccccc2c1/C=N/NC(=O)c1sc(N)c(C#N)c1C	8.92% (inactive)
CC(=O)n1cc(/C=N/NC(=O)c2sc(C)nc2C)c2ccccc21	12.1% (inactive)
COc1ccc(C2CC(c3ccccc3)=NN2c2ccc(/C=N/NC(=O)c3ccncc3)cc2)cc1 (configuration not stated)	-10.1% (inactive)
COc1ccc(OCCn2cc(/C=N/NC(=O)c3ccncc3)c3ccccc32)cc1	-13.5% (inactive)
COc1ccc2c(c1)CC1(CN2C)C(=O)NC(=O)N(c2ccc(F)cc2)C1=O (configuration not stated)	1.85% (inactive)
O=C1Nc2ccc(F)cc2C12SCCS2	2.27% (inactive)

SMILES	inhibition
Cc1cc2ncn(CC(O)COc3cccc(C(=O)O)c3)c2cc1C (configuration not stated)	-1.34% (inactive)
COc1cc([N+](=O)[O-])ccc1NC(=O)CN(C)C	7.69% (inactive)
COc1cc([N+](=O)[O-])cc(/C=N/NC(=O)c2cccnc2)c1O	27.7% (inactive)
C#CC(C)(CC)NC(=O)c1cc(OC)c(OC)c(OC)c1 (configuration not stated)	-16.3% (inactive)
CC(C)(C)c1cc2cccnc2n1Cc1cccc(Cl)c1	10.3% (inactive)
COc1ccc(Cl)cc1C(=O)Nc1ccc(NC(=O)c2ccco2)cc1	2.6% (inactive)
O=C(O)CCc1nn2c3ccccc3n(CC(=O)c3ccccc3)c2nc1=O	-7.66% (inactive)
Nc1ncncc1-c1ccc(Cl)cc1	23.2% (inactive)
Nc1c(-c2ccccc2)cnn1-c1cccc([N+](=O)[O-])c1	6.43% (inactive)
CCOC(=O)C1CCCN(C(=O)Cc2ccc(Cl)cc2)C1 (configuration not stated)	-1.97% (inactive)
CC1=CC(C)C2(CO)COC(c3ccccc3O)C1C2C (configuration not stated)	-11.4% (inactive)
CNc1nc(-c2ccccn2)nnc1-c1ccccc1	5.61% (inactive)
Nc1nc(Nc2ccc(Cl)cc2)n[nH]1	1.77% (inactive)
Cc1ccc2c(CN3CCC(C)CC3)cc(=O)oc2c1	14.3% (inactive)
Cc1[nH]c2ccccc2c1C1=NNC(=Nc2ccc(F)cc2)SC1	4.54% (inactive)
CCN1/C(=C/C(C)=C/c2sc3ccccc3[n+]2CC)Sc2ccccc21	-25.4% (inactive)
COc1ccc(C(=O)COc2nc(C)cc(C)c2C#N)cc1	-2.08% (inactive)
Cc1cc(-c2csc(NC(=O)c3ccc(S(=O)(=O)N(C)C)cc3)n2)c(C)n1-c1ccccc1	37.3% (inactive)
CC1(C)CC(=O)c2c(nc3ccccc3c2N)C1	15.4% (inactive)
Cc1nn(-c2ccc(Cl)cc2)c2[nH]c(=O)c(CNCc3ccc4c(c3)OCO4)cc12	-13.3% (inactive)
CC(O)c1ccc(OCCN(C)c2ccccn2)cc1 (configuration not stated)	-4.92% (inactive)
Cc1cc(C)n(-c2ccc(C(=O)Nc3nc4ccccc4s3)cc2)n1	22.7% (inactive)
CC(=O)c1c(N2CCN(C(=O)C3CCCO3)CC2)nc(=S)n(-c2ccccc2)c1C (configuration not stated)	-7.59% (inactive)
O=S(=O)(Cc1ccccc1Cl)N1CCN(Cc2ccc3c(c2)OCO3)CC1	-16.8% (inactive)

SMILES	inhibition
Cc1ccc(-n2c(C)cc(C3=NNC(=NC4CC4)SC3)c2C)cc1C	-3.95% (inactive)
Cc1nc2ccccc2c(=O)n1/N=C/c1ccc(N(C)C)cc1	-8.07% (inactive)
c1ccc(Cc2nnc(-c3ccccc3)o2)cc1	-14.2% (inactive)
NCCCCCc1nnc(SCc2ccc(Cl)c(Cl)c2)o1	2.34% (inactive)
O=C(c1ccc(-c2ccccc2)cc1)c1ccccc1C(=O)N1CCOCC1	-16.8% (inactive)
COc1ccc(N2CCN(C(=O)C3CCCO3)CC2)cc1 (configuration not stated)	0.62% (inactive)
O=C(c1ccc(Cl)cc1Cl)C1(n2cncn2)Oc2ccccc2C1O (configuration not stated)	-5% (inactive)
Cc1cccc(-n2ncc3c(NCc4ccc5c(c4)OCO5)ncnc32)c1	-7.68% (inactive)
Brc1ccc2cccnc2c1	-12.2% (inactive)
O=C1C2C3c4ccccc4C(c4ccccc43)C2C(=O)N1c1cccc2cccnc12 (configuration not stated)	-8.36% (inactive)
Cc1ccc(C=Nc2ccccc2C(N)=O)cc1	17.5% (inactive)
CCOc1c(Br)cc(CNCc2cccs2)cc1OC	-0.6% (inactive)
Clc1ccc(Cn2ncc3c(NCc4ccco4)ncnc32)c(Cl)c1	5.71% (inactive)
Cc1ccc(NC(=O)CCCSc2nc3ccccc3[nH]2)cc1	28.1% (inactive)
O=C(Nc1cccnc1)c1cc(F)cc(F)c1	-0.92% (inactive)
Cc1cc(C)c2nc(NNC(=O)c3ccc(S(=O)(=O)N4CCCCC4)cc3)sc2c1	17.3% (inactive)
COC(=O)c1sccc1NC(=O)C1C2C=CC(O2)C1C(=O)O (configuration not stated)	-1.72% (inactive)
Nc1ccc(C(=O)OCc2nc3ccccc3[nH]2)cc1	-1.26% (inactive)
CCOc1ccc(CCNC(=O)c2cc3sc(Cl)cc3n2C)cc1OCC	-3.59% (inactive)
CCN1CCN(C(=O)c2ccc(COc3ccc(Cl)cc3)o2)CC1	10.1% (inactive)
CCOc1ccc(/C=N/O)cc1	-0.89% (inactive)
